Reference: the supplement of paper PMC10849652
About 8,800 targets were measured; listed, in parts, are those with a hit and a random draw of the rest. About 0.5% of all pairs of compound and target were hits. Values without a mark were called inactive.

Compound: NCC(=O)Nc1ccc(-n2nc(C(F)(F)F)cc2-c2ccc3c(ccc4ccccc43)c2)cc1
Assay: log2 fold change, soluble protein after heating vs DMSO (PISA); higher = thermal stabilisation; K562 lysate, 10 uM; active = over 0.2 and 3.5 SD of the protein, either way, in both replicates (recomputed)
Method in brief: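 The values are log-two fold changes in thermal stability compared with solvent controls and come from duplicates. They were obtained by TMTpro 16plex LC-MS/MS, with channel sums equalised, on the supernatant after 21,000xg for 90 min. That supernatant came from crude K562 extract at 1 mg/mL protein treated with 10 μM compound for 30 min, heated for 3 min across 48°C-58°C, pooled and brought to 0.5% NP-40 at 4°C.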

Chain of UniProt O15117 (O15117 whole entry, looked up): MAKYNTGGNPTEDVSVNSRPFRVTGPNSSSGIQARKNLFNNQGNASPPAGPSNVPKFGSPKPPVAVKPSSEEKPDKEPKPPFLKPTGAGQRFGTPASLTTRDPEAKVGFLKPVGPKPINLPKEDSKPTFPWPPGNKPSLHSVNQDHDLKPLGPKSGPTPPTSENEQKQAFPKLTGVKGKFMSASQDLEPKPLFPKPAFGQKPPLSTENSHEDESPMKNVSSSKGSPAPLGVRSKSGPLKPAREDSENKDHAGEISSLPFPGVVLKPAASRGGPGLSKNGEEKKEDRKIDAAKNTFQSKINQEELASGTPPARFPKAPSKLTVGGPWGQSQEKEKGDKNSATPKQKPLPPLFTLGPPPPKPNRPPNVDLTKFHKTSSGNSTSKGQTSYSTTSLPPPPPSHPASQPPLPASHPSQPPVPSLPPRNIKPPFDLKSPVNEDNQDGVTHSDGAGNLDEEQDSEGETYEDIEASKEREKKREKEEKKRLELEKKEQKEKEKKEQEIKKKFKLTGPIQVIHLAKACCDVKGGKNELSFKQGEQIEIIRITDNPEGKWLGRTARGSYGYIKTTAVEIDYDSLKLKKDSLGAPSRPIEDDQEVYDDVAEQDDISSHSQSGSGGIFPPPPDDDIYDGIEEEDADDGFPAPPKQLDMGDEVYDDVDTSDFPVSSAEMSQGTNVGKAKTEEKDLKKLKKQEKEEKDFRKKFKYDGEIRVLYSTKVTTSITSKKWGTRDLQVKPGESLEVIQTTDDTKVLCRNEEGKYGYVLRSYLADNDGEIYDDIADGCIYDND
Chain of UniProt O60645 (O60645 whole entry, looked up): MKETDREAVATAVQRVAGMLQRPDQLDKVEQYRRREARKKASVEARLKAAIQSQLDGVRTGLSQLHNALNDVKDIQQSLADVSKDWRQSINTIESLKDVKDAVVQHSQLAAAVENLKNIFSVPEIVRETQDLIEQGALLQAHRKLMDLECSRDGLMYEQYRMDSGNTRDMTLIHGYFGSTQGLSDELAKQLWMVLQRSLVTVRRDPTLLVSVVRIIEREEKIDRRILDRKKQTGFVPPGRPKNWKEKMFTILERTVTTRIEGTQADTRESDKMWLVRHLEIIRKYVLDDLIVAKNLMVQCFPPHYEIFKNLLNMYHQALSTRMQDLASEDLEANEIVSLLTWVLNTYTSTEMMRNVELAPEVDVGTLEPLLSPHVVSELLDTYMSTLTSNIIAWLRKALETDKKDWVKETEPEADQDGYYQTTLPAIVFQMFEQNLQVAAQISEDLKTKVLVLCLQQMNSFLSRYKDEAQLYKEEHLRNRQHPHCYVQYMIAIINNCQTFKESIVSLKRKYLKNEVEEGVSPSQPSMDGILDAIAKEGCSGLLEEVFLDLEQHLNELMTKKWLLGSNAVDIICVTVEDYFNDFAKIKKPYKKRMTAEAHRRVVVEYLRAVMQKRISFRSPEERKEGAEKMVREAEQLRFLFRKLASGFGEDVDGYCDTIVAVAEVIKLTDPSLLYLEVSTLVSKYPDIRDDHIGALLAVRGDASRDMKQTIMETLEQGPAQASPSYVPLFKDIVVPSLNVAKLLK
Chain of UniProt P26378 (P26378 whole entry, looked up): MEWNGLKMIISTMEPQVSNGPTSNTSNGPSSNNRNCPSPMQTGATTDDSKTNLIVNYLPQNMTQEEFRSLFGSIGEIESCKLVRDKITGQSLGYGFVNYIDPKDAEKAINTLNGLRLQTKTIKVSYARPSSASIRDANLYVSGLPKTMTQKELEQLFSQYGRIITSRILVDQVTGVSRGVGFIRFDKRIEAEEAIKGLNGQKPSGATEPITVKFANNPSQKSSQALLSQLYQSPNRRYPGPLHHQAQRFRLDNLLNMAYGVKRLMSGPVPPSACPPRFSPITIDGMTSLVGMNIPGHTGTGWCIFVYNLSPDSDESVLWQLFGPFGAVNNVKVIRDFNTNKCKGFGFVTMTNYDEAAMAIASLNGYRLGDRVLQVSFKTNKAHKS
Chain of UniProt O75521 (O75521 whole entry, looked up): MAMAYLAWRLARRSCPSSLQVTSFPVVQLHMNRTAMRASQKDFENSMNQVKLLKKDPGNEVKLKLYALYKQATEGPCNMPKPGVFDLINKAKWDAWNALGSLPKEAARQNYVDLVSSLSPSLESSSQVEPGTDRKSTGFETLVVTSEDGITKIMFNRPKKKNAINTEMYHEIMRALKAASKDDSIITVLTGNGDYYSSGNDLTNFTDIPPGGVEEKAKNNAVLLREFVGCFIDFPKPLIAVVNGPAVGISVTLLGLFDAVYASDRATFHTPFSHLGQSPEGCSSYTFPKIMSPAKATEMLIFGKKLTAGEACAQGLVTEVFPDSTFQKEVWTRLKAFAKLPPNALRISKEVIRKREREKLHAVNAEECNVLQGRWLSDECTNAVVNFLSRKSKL
Chain of UniProt Q9Y285 (Q9Y285 whole entry, looked up): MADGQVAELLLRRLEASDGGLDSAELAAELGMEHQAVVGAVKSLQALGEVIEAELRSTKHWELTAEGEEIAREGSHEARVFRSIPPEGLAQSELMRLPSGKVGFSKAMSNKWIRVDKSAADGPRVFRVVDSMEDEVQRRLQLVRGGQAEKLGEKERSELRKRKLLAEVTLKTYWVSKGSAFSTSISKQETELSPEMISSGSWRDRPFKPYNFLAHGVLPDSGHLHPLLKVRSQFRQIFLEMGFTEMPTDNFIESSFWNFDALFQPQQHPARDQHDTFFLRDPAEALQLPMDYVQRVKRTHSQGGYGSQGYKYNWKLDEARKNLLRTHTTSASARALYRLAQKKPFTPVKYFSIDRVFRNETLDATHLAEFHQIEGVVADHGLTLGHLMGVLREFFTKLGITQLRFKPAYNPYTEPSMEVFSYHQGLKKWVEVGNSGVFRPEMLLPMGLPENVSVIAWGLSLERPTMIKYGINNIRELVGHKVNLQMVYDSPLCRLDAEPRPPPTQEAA
Chain of UniProt O75616 (O75616 whole entry, looked up): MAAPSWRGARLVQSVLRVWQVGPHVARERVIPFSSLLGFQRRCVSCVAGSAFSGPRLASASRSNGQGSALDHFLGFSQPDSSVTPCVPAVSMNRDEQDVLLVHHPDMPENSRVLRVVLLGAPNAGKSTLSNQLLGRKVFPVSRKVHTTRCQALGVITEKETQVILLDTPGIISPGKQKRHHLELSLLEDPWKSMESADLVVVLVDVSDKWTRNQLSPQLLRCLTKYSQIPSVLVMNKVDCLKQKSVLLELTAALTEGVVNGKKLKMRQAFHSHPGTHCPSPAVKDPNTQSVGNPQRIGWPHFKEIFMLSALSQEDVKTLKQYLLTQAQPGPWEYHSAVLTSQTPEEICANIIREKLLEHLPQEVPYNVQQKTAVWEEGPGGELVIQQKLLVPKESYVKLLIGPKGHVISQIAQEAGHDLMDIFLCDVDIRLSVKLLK
Chain of UniProt Q9NR50 (Q9NR50 whole entry, looked up): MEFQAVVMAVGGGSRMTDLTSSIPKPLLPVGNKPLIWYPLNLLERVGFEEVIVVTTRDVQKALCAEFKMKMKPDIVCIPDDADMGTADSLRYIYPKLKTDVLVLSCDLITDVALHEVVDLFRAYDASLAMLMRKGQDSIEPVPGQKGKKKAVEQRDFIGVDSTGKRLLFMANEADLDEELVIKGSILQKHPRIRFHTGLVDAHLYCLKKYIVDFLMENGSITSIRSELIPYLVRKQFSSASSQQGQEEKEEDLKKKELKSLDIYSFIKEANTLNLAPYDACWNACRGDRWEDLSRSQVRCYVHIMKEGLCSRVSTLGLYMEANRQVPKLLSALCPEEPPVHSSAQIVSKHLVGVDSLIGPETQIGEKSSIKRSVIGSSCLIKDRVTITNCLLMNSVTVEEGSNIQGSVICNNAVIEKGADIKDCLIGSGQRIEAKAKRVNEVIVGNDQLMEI
Chain of UniProt A6NHQ2 (A6NHQ2 whole entry, looked up): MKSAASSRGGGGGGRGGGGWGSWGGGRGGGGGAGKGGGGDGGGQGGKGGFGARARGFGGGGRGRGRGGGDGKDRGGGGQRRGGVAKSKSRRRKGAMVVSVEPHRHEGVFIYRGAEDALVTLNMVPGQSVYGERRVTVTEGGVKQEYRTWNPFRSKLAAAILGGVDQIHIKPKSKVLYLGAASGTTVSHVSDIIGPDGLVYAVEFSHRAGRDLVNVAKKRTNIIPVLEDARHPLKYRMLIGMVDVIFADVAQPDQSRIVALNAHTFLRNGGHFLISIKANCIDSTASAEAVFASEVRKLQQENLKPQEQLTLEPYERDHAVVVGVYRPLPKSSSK
Chain of UniProt Q8N6R0 (Q8N6R0 whole entry, looked up): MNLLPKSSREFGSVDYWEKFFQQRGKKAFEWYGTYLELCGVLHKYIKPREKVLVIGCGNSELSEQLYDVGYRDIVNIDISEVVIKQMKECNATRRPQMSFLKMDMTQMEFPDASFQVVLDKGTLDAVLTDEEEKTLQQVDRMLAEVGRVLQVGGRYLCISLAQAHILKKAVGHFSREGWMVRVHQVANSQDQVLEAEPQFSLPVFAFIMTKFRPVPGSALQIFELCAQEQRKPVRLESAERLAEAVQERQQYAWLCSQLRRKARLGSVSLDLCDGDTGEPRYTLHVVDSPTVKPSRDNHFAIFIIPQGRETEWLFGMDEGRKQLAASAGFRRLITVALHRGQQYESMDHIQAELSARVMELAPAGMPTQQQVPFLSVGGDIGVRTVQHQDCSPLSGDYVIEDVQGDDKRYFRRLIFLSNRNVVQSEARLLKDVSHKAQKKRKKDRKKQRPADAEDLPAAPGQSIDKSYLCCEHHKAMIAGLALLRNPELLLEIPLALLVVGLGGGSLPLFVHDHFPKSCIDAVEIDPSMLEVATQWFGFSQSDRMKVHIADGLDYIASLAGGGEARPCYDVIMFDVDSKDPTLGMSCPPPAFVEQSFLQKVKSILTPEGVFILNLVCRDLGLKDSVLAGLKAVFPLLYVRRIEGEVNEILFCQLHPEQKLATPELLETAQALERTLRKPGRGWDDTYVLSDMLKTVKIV
Chain of UniProt P41567 (P41567 whole entry, looked up): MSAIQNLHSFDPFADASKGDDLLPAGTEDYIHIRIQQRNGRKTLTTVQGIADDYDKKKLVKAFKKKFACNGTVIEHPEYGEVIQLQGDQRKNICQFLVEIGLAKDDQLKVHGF

EIF1 (UniProt P41567) and EEF1AKNMT (UniProt Q8N6R0) are within 0.2 log units of each other in log2 fold change: -0.032 for the first, -0.004 for the second.

ECI2 (UniProt O75521) and FBLL1 (UniProt A6NHQ2) are within 0.2 log units of each other in log2 fold change: 0.08 for the first, 0.006 for the second.

FUBP3 (UniProt Q96I24) and DYRK1A (UniProt Q13627) are within 0.2 log units of each other in log2 fold change: -0.001 for the first, 0.021 for the second.

DYNC1I2 isoform 5 (UniProt Q13409) and FARSA (UniProt Q9Y285) are within 0.2 log units of each other in log2 fold change: 0.009 for the first, -0.025 for the second.

EIF2B3 (UniProt Q9NR50) and FAM118A (UniProt Q9NWS6) are within 0.2 log units of each other in log2 fold change: -0.006 for the first, 0.027 for the second.

FBXO38 (UniProt Q6PIJ6) and EAPP (UniProt Q56P03) are within 0.2 log units of each other in log2 fold change: -0.029 for the first, -0.083 for the second.

ERI1 (UniProt Q8IV48) and EP400 isoform 5 (UniProt Q96L91) are within 0.2 log units of each other in log2 fold change: -0.001 for the first, -0.047 for the second.

FBXO45 (UniProt P0C2W1) and ERLIN1 (UniProt O75477) are within 0.2 log units of each other in log2 fold change: -0.013 for the first, -0.07 for the second.

ERAL1 (UniProt O75616) and FOXK1 (UniProt P85037) are within 0.2 log units of each other in log2 fold change: -0.013 for the first, 0.022 for the second.

EEF1A1, A0A087WVQ9 and GAA (UniProt P10253) are within 0.2 log units of each other in log2 fold change: -0.025 for the first, -0.038 for the second.

First: EBP (UniProt Q15125)
Second: FKBP1A (UniProt P62942)
Chain of UniProt P62942 (P62942 whole entry, looked up): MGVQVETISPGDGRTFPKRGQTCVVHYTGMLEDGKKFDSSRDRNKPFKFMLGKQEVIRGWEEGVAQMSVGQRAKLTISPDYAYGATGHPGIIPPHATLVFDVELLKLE
The log2 fold change of the first is higher: 0.134 for the first, -0.154 for the second.

ETHE1 (UniProt O95571) and EXOC2 (UniProt Q96KP1) are within 0.2 log units of each other in log2 fold change: -0.01 for the first, -0.012 for the second.

GART (UniProt P22102) and FOXJ3 (UniProt Q9UPW0) are within 0.2 log units of each other in log2 fold change: 0.017 for the first, -0.016 for the second.

EGLN1 (UniProt Q9GZT9) and FHOD1 (UniProt Q9Y613) are within 0.2 log units of each other in log2 fold change: 0.008 for the first, -0.018 for the second.

FAM111A (UniProt Q96PZ2) and GAPVD1 isoform 6 (UniProt Q14C86) are within 0.2 log units of each other in log2 fold change: 0.036 for the first, -0.033 for the second.

FYB1 isoform 3 (UniProt O15117) and ELAVL4 (UniProt P26378) are within 0.2 log units of each other in log2 fold change: 0.007 for the first, 0.016 for the second.

FMNL1 isoform 3 (UniProt O95466) and EIF2AK2 (UniProt P19525) are within 0.2 log units of each other in log2 fold change: 0.051 for the first, 0.021 for the second.

EHD2 (UniProt Q9NZN4) and EXOC3 (UniProt O60645) are within 0.2 log units of each other in log2 fold change: 0.005 for the first, 0.018 for the second.
